Data on 102 compounds can be found in ChEMBL document CHEMBL3988442, “University of Dundee, Small-Polar-MMV Screening Library” (2021).

Structures are written as SMILES. The campaign covered roughly 48,000 compounds. About 13,000 (27%) showed an effect of 50% or more. This is one part of the list.

The test system of the test is Wolbachia pipientis. Put plainly: Anti-Wolbachia Cell-Based Screen. Also on record: scale not given: in the data most compounds retested in dose-response had high values. It is filed as functional. The settings on record: 5 µM.
`CC(C)C(Sc1nnnn1-c1ccccc1)C(=O)NCc1cccnc1` (configuration not stated): the “Percent Effect” value is -6.711%.
Consider `NC(=O)COc1ccc(CN2CC[C@@]3(O)CCCC[C@H]3C2)cc1Cl`, for which the “Percent Effect” value is 11.68%.
For `COc1cc(C(C)=O)ccc1SCC(=O)Nc1ccccn1` the value was -8.38%; for `CN1CCC(c2cccc(Cc3ccc(C(F)(F)F)cc3)n2)CC1`, 90.57%; for `CO[C@H]1CN(Cc2ccccc2F)[C@@H]2CCCO[C@H]12`, 2.761%.
For `CCOC(=O)C1CN(S(=O)(=O)CC)Cc2ncn(CC)c21` (configuration not stated) the value was 10.83%.
For `O=C(CCn1cccn1)NCCOc1cccc(Cl)c1` the value was 87.31%.
As to `O=C(C1CC1)N1C[C@@H](F)[C@@H](OCc2nc3ccccc3[nH]2)C1`, the “Percent Effect” value stood at -5.445%.
For `O=C(NCCCN1CCOCC1)c1ccn(-c2ccc3ccccn23)n1.O=C(O)C(F)(F)F` the value was -6.828%; for `CC(C)S(=O)(=O)NC(=O)CC(c1ccccc1)C(F)(F)F` (configuration not stated), 0.6807%; for `CCN(CCCNC(=O)c1cc2cccc(F)c2o1)S(C)(=O)=O`, 13.88%.
For `CN1C[C@@H]2CN(C(=O)NCc3ccccc3)CCC[C@]2(C(=O)O)C1.O=C(O)C(F)(F)F` the value was 10.95%; for `CN(CC(C)(C)O)C(=O)Nc1ccc(F)c(-n2cccc2)c1`, 2.422%.
Turning to `CCc1nc(C2CCCN2C(=O)CCc2ccc3c(c2)OCO3)no1` (configuration not stated), the “Percent Effect” value is recorded as -10.43%.
The value for `CCn1c(C2CCNCC2)nn(CCn2cncn2)c1=O` was 89.88%; that for `Cc1cccnc1CN1CC[C@H](Oc2cccc(F)c2)[C@@](C)(O)C1` was 112.2%; that for `O=C1CC(C2CCCCC2)c2c(n(C3CCCC3)[nH]c2=O)N1` (configuration not stated) was -0.7877%.
The value for `CN1CC(C(=O)NCc2cccnc2OCC(F)(F)F)CC1=O` (configuration not stated) was 1.673%; that for `CN(C)C(=O)N1CCc2c(COCC3CC3)cncc2C1` was -21.89%; that for `O=C(NCCc1nnc2n1CCC2)c1ccccc1OC1CCCC1` was -0.3605%.
For `O=C(CN1CCCS1(=O)=O)Nc1ccc(OC2CCCC2)cc1` the value was -0.8772%.
For the compound `Cc1cn2c(CN(C)C(=O)c3nccnc3N)c(C)nc2s1`, the “Percent Effect” value is on record as -5.585%.
Take `O=C(c1cccnc1O)N1CCC(COc2ccccc2)CC1`: the “Percent Effect” value was -5.095%.
`Cc1ccc(CNCc2ccc(-n3nc(C)cc3C)nc2)cc1`: the “Percent Effect” value is on record as -14.48%.
For `COc1ccc2[nH]cc(-c3ccnc(N4CCC(C)CC4)n3)c2c1` the value was 108.4%; for `Cc1ccc(CN2CCS(=O)(=O)C(C)(C)C2)cc1C`, 113.6%.
The value for `c1coc(CN2CCc3ncnc(C4CCOC4)c3CC2)c1` (configuration not stated) was -7.93%.
`Cc1oc(C)c(C(=O)N2CCCN(Cc3cscn3)CC2)c1C`: the “Percent Effect” value worked out at 2.495%.
The value for `O=C(Cn1ccc2ccccc21)N1CCC(Oc2cnccn2)CC1` was 0.2299%; that for `O=C(NCCn1nc(-n2cncn2)ccc1=O)c1ccsc1` was 90.98%.
For `CN1CCc2c(c(COc3cncnc3)nn2CC2CC2)C1.O=C(O)C(F)(F)F` the value was -14.06%; for `O=C(NCC1OCCc2cn(CC3CCOCC3)nc21)c1ccncc1.O=C(O)C(F)(F)F` (configuration not stated), -2.103%; for `Cn1cccc1C(=O)N1C[C@@H]2C[C@@H](c3nnc(C4CC4)o3)O[C@@H]2C1`, 104.3%.
For the compound `Cc1cc(C(=O)NC2(C#N)CCSCC2)n(C)n1`, the “Percent Effect” value is reported as -9.689%.
For `CN1CCCC(Cc2cc(N(C)C)ncn2)C1` (configuration not stated) the value was 94.81%.
For `COc1ccc2cccc(CC(=O)NCCc3n[nH]c(=O)[nH]3)c2c1` the value was -7.606%; for `CC(=O)N1[C@H](Cn2cncn2)C[C@@H]2CN(Cc3ccncc3)CC[C@@H]21.O=C(O)C(F)(F)F.O=C(O)C(F)(F)F`, -2.106%.
For `CN(C)S(=O)(=O)N1CC[C@]2(C[C@@H](OCc3ccccn3)CO2)C1.O=C(O)C(F)(F)F` the value was -10.12%; for `c1cnc(N2CCCC(c3cncc(-n4ccnc4)n3)C2)nc1` (configuration not stated), 115.9%; for `CCC(O)CN(C)Cc1nnc2ccccn12` (configuration not stated), -1.119%.
As to `CCOCCn1nc(C2CCNCC2)n(Cc2ccccc2)c1=O`, the “Percent Effect” value is -5.43%.
Turning to `Cc1cc(C[C@@H]2COC[C@@H]2NC(=O)CN2CCOC2=O)on1`, the “Percent Effect” value stood at -12.63%.
As for `c1ccc(Cc2noc(CNC3CCc4ncnn4C3)n2)cc1` (configuration not stated), the “Percent Effect” value was determined as -0.1669%.
Regarding `COc1cccc(N2CCC(CNC(=O)CN3CSCC3=O)C2)c1` (configuration not stated), the “Percent Effect” value is -9.493%.
Regarding `CCn1ccnc1CN1CCN(CC(O)c2cccc(F)c2)CC1` (configuration not stated), the “Percent Effect” value is on record as 152.7%.
Take `O=C(Cn1cccn1)N1CCC(Cn2cc(-c3ccsc3)nn2)CC1`: the “Percent Effect” value is reported as 4.923%.
The value for `COc1cc(OC)cc(N2CCC(NC(=O)c3cccn3C)CC2)c1` was -13.09%.
For `CCCC(C)N(C)Cc1nnc(-c2ccco2)o1` (configuration not stated), the “Percent Effect” value was -4.256%.
Take `Cc1nn(C)c(C)c1C1COCCN1C(=O)CCc1ccccc1` (configuration not stated): the “Percent Effect” value was found to be 95.59%.
As for `Cc1cnn(CCC(=O)NCc2ccc(N(C)C)c(C)c2)c1`, the “Percent Effect” value is 4.786%.
The value for `COCC(=O)NCC[C@H]1CC(C)(C)Oc2ccc(OC)cc21` was 109.1%.
For `CN(C)S(=O)(=O)N1CCC(c2ccnc(Nc3ccccn3)n2)C1` (configuration not stated), the “Percent Effect” value is listed as 92.82%.
As to `CN(c1ccncn1)C1CC2(CCN(C(=O)c3cccs3)C2)C1` (configuration not stated), the “Percent Effect” value is reported as 5.118%.
For `CN(Cc1cnn(C)c1)C(=O)C1COc2ccccc2C1` (configuration not stated) the value was -7.691%; for `Cc1cc(CN2CCCC2c2noc(C)n2)no1` (configuration not stated), -4.781%; for `Cc1c(-c2ccccc2)ncn1CCCNc1cccnc1`, -10.09%.
For the compound `CN1CCN(C2CCN(CCOc3ccc(C#N)cc3)CC2)C1=O`, the “Percent Effect” value is reported as 102.1%.
Consider `Cc1nsc(NC(=O)N2CCN(Cc3ccccc3F)C(=O)C2)n1`, for which the “Percent Effect” value was found to be -10.42%.
For `Cc1noc(-c2cccnc2N2CCN(c3cnn(C)c3)CC2)n1` the value was -14.91%; for `CN(C)c1nccc(C2CN(c3cnccn3)CCO2)n1` (configuration not stated), 85.29%.
The value for `O=C(N[C@H]1CCCC[C@@H]1O)c1ccc(-c2nc3ccccc3[nH]2)cc1` was 104%.
For `CC(=O)N1CCC(c2nc(C)cc(-c3ccccc3C(=O)O)n2)CC1` the value was 83.33%; for `O=C(O)C(F)(F)F.O=C([C@@H]1COC[C@H]2CN(c3ccncn3)C[C@H]21)N1CCCC1`, -1.455%; for `NC(=O)c1ccc(N2CCCCC2)c(NC(=O)c2cc(F)ccc2F)c1`, -3.666%.
Turning to `O=C(C1CCC1)N1CCCC(c2cccc(-n3ccnc3)n2)C1` (configuration not stated), the “Percent Effect” value is recorded as 120%.
The value for `CC(CNCc1ccncc1)Oc1ccccn1.Cl` (configuration not stated) was 14.12%; that for `CNC(=O)[C@H]1C[C@@H]2CN(S(=O)(=O)c3cccc(C)c3)C[C@@H]2N1C.O=C(O)C(F)(F)F` was -8.978%.
Regarding `c1ccc2oc(CCCN3CCCC3Cn3cncn3)nc2c1` (configuration not stated), the “Percent Effect” value came out at -5.809%.
The value for `COc1ccc(C)cc1NC(=O)Nc1cnc(N2CCN(C)CC2)nc1` was -7.75%; that for `Cc1ccc(CCC(=O)N2CCCC(n3cncn3)C2)c(C)c1` (configuration not stated) was -8.257%; that for `CC(=O)c1cccc(NC(=O)NCCc2nnc[nH]2)c1` was -18%.
For `COc1ccc2nnc(CCC(=O)Nc3nc4c(s3)CCCC4)n2n1`, the “Percent Effect” value is listed as 139.1%.
For `CN(C(=O)c1cccc(OCC(F)F)n1)c1ccc2c(c1)CCO2` the value was 3.505%; for `COCC(=O)N1Cc2cn(C)nc2C(COc2cccnc2)C1` (configuration not stated), -3.351%.
The value for `Cc1cccc(CN2CCc3c(nc(N4CCCCC4C)[nH]c3=O)C2)n1` (configuration not stated) was -2.625%.
For `O=C(c1ccc[nH]1)N1C[C@H](OCc2cccnc2)[C@H]2COC[C@H]21` the value was -9.205%.
On to `CN(Cc1cccnc1)[C@@H]1CN(C(=O)NC2CC2)[C@@H]2CCCO[C@H]12.O=C(O)C(F)(F)F.O=C(O)C(F)(F)F`, for which the “Percent Effect” value was found to be 101%.
For `Cc1cccc(OC2CN(C(=O)c3cnn(C)c3)C2)c1` the value was -4.108%.
In the case of `Cc1cc(C)n(CC2CCCCN2CC(=O)Nc2c(C)n[nH]c2C)n1` (configuration not stated), the “Percent Effect” value is given as 1.6%.
In the case of `COc1c(CNCc2cnn(C)c2)c(C(C)C)nn1C`, the “Percent Effect” value is on record as -6.64%.
The value for `O=C(O)C(F)(F)F.O=C(c1cnccn1)N1C[C@@H]2CCN(c3cnccn3)C[C@@H]2C1` was 21.49%.
With `CC(C)CN1CCCn2nc(CNC(=O)Cc3cccc(O)c3)cc2C1`, the “Percent Effect” value is 6.027%.
For `COc1cc(N2C[C@@H]3COC[C@@H](Cc4nnc(C)o4)[C@@H]3C2)ncn1` the value was 80.24%.
The value for `Cc1cc(-c2nn3c(C4CCC4)nnc3s2)on1` was 155.9%; that for `Cc1cccc(-c2nc(CN3CCn4c(nnc4C4CC4)C3)no2)c1` was 0.9786%; that for `CSCC(=O)Nc1ncn(Cc2cccc(Br)c2)n1` was 13.99%.
For `Cc1nc(C2CCCN(C(=O)CCCn3cccn3)C2)sc1C` (configuration not stated), the “Percent Effect” value came to 112.1%.
For `O=C(NC1CCCCC1)N1C[C@@H]2OCCN(C(=O)c3ccco3)[C@@H]2C1` the value was 2.504%; for `CCN1CCN(C(=O)NCc2cccc(-c3cnn(C)c3)c2)CC1`, -0.06636%.
On to `CN(Cc1cc(C[C@@H]2C[C@H](N)C2(C)C)no1)c1ccccc1`, for which the “Percent Effect” value is 4.71%.
With `COc1ccc(CC(=O)NCCn2nc3ccccn3c2=O)cc1`, the “Percent Effect” value was 7.031%.
For `COCCC1(CO)CCCN(Cc2ccncc2)C1` (configuration not stated) the value was -9.658%; for `CCc1nc(CN2CCCN(C(=O)CCc3ccco3)CC2)cs1`, -5.985%; for `Cc1cc(N(C)C)nc(N2CCn3c(nnc3C3CC3)C2)n1`, -9.903%.
In the case of `Cc1nnc(SCCC(=O)N(C)Cc2c(F)cccc2Cl)[nH]1`, the “Percent Effect” value is 13.01%.
Take `COC(=O)N1CC(C)=C(C)CN1C(=O)Nc1ccc(Cl)c(Cl)c1`: the “Percent Effect” value is 93.89%.
The value for `Fc1ccc(CN2CCCC2c2cncc(-n3ccnc3)n2)cc1` (configuration not stated) was -7.107%; that for `CCn1cc(C(=O)N2CCCN(c3cccnn3)CC2)c2ccccc21` was -8.81%; that for `CN1CCN(Cc2ccncc2)C(=O)C12CCN(Cc1ccsc1)CC2.O=C(O)C(F)(F)F.O=C(O)C(F)(F)F.O=C(O)C(F)(F)F` was 58.8%.
Turning to `Cc1nc(NC(=O)C2CCCN(C(=O)C3CC3)C2)sc1C` (configuration not stated), the “Percent Effect” value is given as 22.45%.
The value for `O=C(Nc1ccc(-c2nc3c([nH]2)CCNC3)cc1)N1CCCC1` was -0.2771%.
As to `Cc1cc(N2Cc3cnc(CC(C)C)nc3C2)nc(N)n1`, the “Percent Effect” value is -9.889%.
